Test results: the supplement of paper PMC6555819

Columns and labels:
Experiment in all cases: PBM binding z-score (relative to random genomic background probes); higher = stronger binding; sequences stand for … in GC…GCGATTGACAGCGTAGAATGAAGG
[1] = test system: FXR:RXRa (NR concentration 270 nM, RXRa partner concentration 90 nM)
Method in brief: (§1)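 Random background probes are the reference for binding z-scores. These scores derive from regression-normalized fluorescence on custom Agilent 4×180K protein-binding microarrays incubated 1 h with ligand-free nuclear receptor dimers. Binding was detected with antibodies against each partner (one per run).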

[2] = test system: LXRa:RXRa (NR concentration 270 nM, RXRa partner concentration 90 nM)
Method in brief: as §1

[3] = test system: LXRa homodimer (NR concentration 270 nM)
Method in brief: as §1

[4] = test system: LXRb:RXRa (NR concentration 270 nM, RXRa partner concentration 90 nM)
Method in brief: as §1

[5] = test system: LXRb homodimer (NR concentration 270 nM)
Method in brief: as §1

[6] = test system: PPARa:RXRa (NR concentration 270 nM, RXRa partner concentration 90 nM)
Method in brief: as §1

[7] = test system: PPARg:RXRa (NR concentration 180 nM, RXRa partner concentration 90 nM)
Method in brief: as §1

[8] = test system: PPARg:RXRa 270nM:90nM, anti-RXR (NR concentration 270 nM, RXRa partner concentration 90 nM)
Method in brief: as §1

[9] = test system: PPARg:RXRa 30nM:10nM, anti-RXR (NR concentration 30 nM, RXRa partner concentration 10 nM)
Method in brief: as §1

[10] = test system: PPARg:RXRa 90nM:30nM, anti-RXR (NR concentration 90 nM, RXRa partner concentration 30 nM)
Method in brief: as §1

[11] = test system: PPARg:RXRa DBDmut IVT, anti-RXR (DBD mutation: RXRa K156A/R161A, NR concentration 270 nM, RXRa partner concentration 90 nM)
Method in brief: as §1

[12] = test system: PPARg:RXRa IVT, anti-PPARg (NR concentration 270 nM, RXRa partner concentration 90 nM)
Method in brief: as §1

[13] = test system: PPARg DBDmut:RXRa IVT, anti-PPARg (DBD mutation: PPARg1 K132A/R137A, NR concentration 270 nM, RXRa partner concentration 90 nM)
Method in brief: as §1

[14] = test system: PPARg DBDmut IVT, anti-PPARg (DBD mutation: PPARg1 K132A/R137A, NR concentration 270 nM)
Method in brief: as §1

[15] = test system: PPARg homodimer (NR concentration 180 nM)
Method in brief: as §1

[16] = test system: PXR:RXRa (NR concentration 270 nM, RXRa partner concentration 90 nM)
Method in brief: as §1

[17] = test system: PXR homodimer (NR concentration 270 nM)
Method in brief: as §1

[18] = test system: RARa:RXR (NR concentration 270 nM, RXRa partner concentration 90 nM)
Method in brief: as §1

[19] = test system: RARa homodimer (NR concentration 270 nM)
Method in brief: as §1

[20] = test system: RARb:RXRa (NR concentration 270 nM, RXRa partner concentration 90 nM)
Method in brief: as §1

Sequence	PBM binding z-score [1]	PBM binding z-score [2]	PBM binding z-score [3]	PBM binding z-score [4]	PBM binding z-score [5]	PBM binding z-score [6]	PBM binding z-score [7]	PBM binding z-score [8]	PBM binding z-score [9]	PBM binding z-score [10]	PBM binding z-score [11]	PBM binding z-score [12]	PBM binding z-score [13]	PBM binding z-score [14]	PBM binding z-score [15]	PBM binding z-score [16]	PBM binding z-score [17]	PBM binding z-score [18]	PBM binding z-score [19]	PBM binding z-score [20]
TCTATTAGTTGAAGGGCAACCGGCGAGTCCGTTT	0.888	1.19	0.417	0.88	0.229	0.966	-0.211	2.04	3.53	2.92	2.36	0.473	0.341	0.729	1.25	0.943	0.705	0.455	0.951	1.74
AGAATGAGCTTACCAAAGATCAGGGAAACGCTTG	-0.649	-0.433	-0.203	-0.523	-0.394	-0.401	0.53	0.206	0.32	-0.0483	-0.815	-0.433	-0.258	-0.198	-0.572	-0.428	-0.462	-0.0887	-0.255	-0.501
CTCGAAAGGTCGGTTGTGGTGAGTATACGGATAA	2.01	1.54	0.263	1.67	0.416	2.29	0.242	0.949	-0.0875	0.394	0.261	0.611	-0.0487	0.467	1.3	1.13	0.427	1.81	1.01	3.03
CGAACTAGGTCAGAACAGGACAGGGAAGGATGAT	1.5	1.01	0.0984	0.515	-0.138	3.4	5.45	4.61	1.99	3.65	7.1	7.39	2	3.12	1.1	0.778	0.31	2.03	0.307	3.02
ATCTATAGGTAACAAGTTCAGTGAAAGAGAGGAC	0.766	1.11	0.709	0.927	0.629	1.64	1.46	1.66	0.781	1.46	2.14	1.83	1.5	1.51	1.15	1.72	1.68	1.74	1.48	1.72
AATACAGGGTCACTAGGCAAGAGTAGGTACGAAT	6.39	4.96	0.866	3.82	1.1	5.59	7.09	5.74	3.03	4.6	3.19	4.81	1.06	0.858	2.63	3.06	0.322	4.1	1.16	4.13
CTCGAAAGGTCGTGCTCGGGTGAGTATACCAAAC	5.24	3.9	-0.0589	3.32	-0.0126	4.83	2.25	3.88	1.18	2.3	0.705	1.72	0.595	-0.339	1.58	3.15	-0.25	4.22	-0.17	3.98
TCTTGTAGATCAAGCAGGTTACGAAAGCCTGAGT	0.426	0.343	-0.343	0.659	-0.527	1.03	0.00625	1.34	2.5	1.88	1.76	1.04	-0.0946	0.435	0.37	0.615	-0.0528	0.951	-0.22	0.516
CTCGAAATGTCGTGCTCAGGTGAGTATACCAAAC	0.0674	-0.048	-0.175	-0.182	0.0146	-0.0536	-0.165	-0.324	0.0529	-0.0106	-0.127	0.323	0.0105	0.169	-0.101	-0.206	-0.0833	0.0583	0.245	0.417
CGAACTAGGTCAGAACAGGACTGTGAAGGATGAT	0.728	0.692	-0.197	0.252	-0.415	2.98	5.13	4.21	1.77	3.09	7.08	7.13	0.747	0.194	0.61	0.118	-0.184	0.787	0.123	2.71
ACTAGCAGGCAAAGGGTCACTCAAGATTAGTCCG	2.62	2.93	0.422	2.94	-0.218	4.2	5.28	5.86	4.68	6.43	0.313	2.76	-0.0407	-1.05	2.82	3.4	0.241	4.35	1.42	3.42
GCTTGTAGATCAATGTTAAGAAAGACTAAGCTAA	-0.421	-0.43	-0.434	-0.517	-0.377	-0.584	-0.00589	-0.385	-0.425	-0.416	1.38	0.377	-0.235	0.113	-0.551	-0.629	-0.348	-0.432	-0.306	-0.399
TGTCAAAGTTCAAAGGTAACTTAAGTATCCACAC	7.43	6.57	4.91	5.29	1.88	5.97	9.03	7.64	5.83	7.46	0.229	4.39	1.49	1.25	2.75	5.84	3.49	6.36	1.36	5.23
TCTAGTTGGTCACGGAGGTCACACATGACGGGTA	3.11	3.52	2.42	3.42	0.605	4.06	3.59	4.13	3.55	3.84	2.5	4.34	1.38	0.722	2.93	4.71	1.67	4.56	1.18	4.01
